For assay [1], the system named is TTR (gene 7276). As to the kind of experiment: CCTE_GLTED_hTTR_0.125uM: CCTE's human Transthyretin (hTTR) Inhibition Assay, with 0.125uM TTR, Great Lakes Toxicology and Ecology Division (GLTED) Lab (AID 2284431).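 Also: hits lower the fluorescence signal relative to DMSO baseline.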 The essentials:
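TTR at 0.125uM incubated 2 h with test chemical; displacement of bound ANSA read by fluorescence (ex 380, em 475). Activity is signal loss versus DMSO baseline.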

For assay [2], the system named is SRY-box transcription factor 17 (SOX17) Protein Expression, Deisenroth Lab, SOX17 (gene 64321). As to the kind of experiment: CCTE_Deisenroth_DEVTOX-GLR_legacy_Sox17: (Legacy) CCTE's DevTox GLR-Endo Assay Evaluation of SRY-box transcription factor 17 (SOX17) Protein Expression, Deisenroth Lab (AID 2284341). The following applies: actives raise or lower the signal. The essentials: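 Percent SOX17-positive cells, scored by high-content imaging as mean intensity exceeding pluripotent-control median by 5x BMAD, divided by cell count. Human RUES2-GLR endoderm differentiation, 48 h, two exposures 24 h apart, 1 nM–200 uM; DMSO-referenced bidirectional fitting.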

The test system of assay [3] is SERPINA7 (gene 6906). As to the kind of experiment: CCTE_GLTED_hTBG: CCTE's human Thyroxine-binding Globulin (TBG) Inhibition Assay, Great Lakes Toxicology and Ecology Division (GLTED) Lab (AID 2284343; active = hit-call score of the fitted dose curve at least 0.9, where 1 is the maximum;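 also: active chemicals lower fluorescence versus DMSO baseline by displacing probe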). The essentials: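 Cell-free binding assay in which human TBG is incubated with test chemical for 2 hours and displacement of the fluorescent probe ANSA is read at 380 nm excitation/475 nm emission. Activity is fitted against DMSO as the negative control.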

For assay [4], the system named is SRY-box transcription factor 2 (SOX2) Protein Expression, Deisenroth Lab, SOX2 (gene 6657). As to the kind of experiment: CCTE_Deisenroth_DEVTOX-GLR_legacy_Sox2: (Legacy) CCTE's DevTox GLR-Endo Assay Evaluation of SRY-box transcription factor 2 (SOX2) Protein Expression, Deisenroth Lab (AID 2284346). A digest of the protocol:
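RUES2-GLR human pluripotent cells seeded 24 h, then differentiated 48 h in defined media with two chemical doses 24 h apart (10-point, 1 nM–200 uM). Fixed, nuclear-stained, imaged; % Sox2+ cells (>5x BMAD over endoderm control median), DMSO-subtracted, fitted upward.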

The subject of assay [5] is SRY-box transcription factor 17 (SOX17) Protein Expression, Deisenroth Lab, SOX17 (gene 64321). As to the kind of experiment: CCTE_Deisenroth_DEVTOX-GLR_Endo_SOX17: CCTE's DevTox GLR-Endo Assay Evaluation of SRY-box transcription factor 17 (SOX17) Protein Expression, Deisenroth Lab (AID 2284413). The essentials:
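Endpoint: % change in SOX17+ fraction (SOX17+ cells / cell count) vs 0.2% DMSO solvent control. RUES2-GLR reporter cells, 48 h endoderm differentiation, two doses at 24 h intervals, high-content fluorescence imaging, 5 fields/well.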

Assay [6] in a line: CCTE_Deisenroth_DEVTOX-GLR_Endo_CellCount: Viability Assessment in CCTE's DevTox GLR-Endo Assay, Deisenroth Lab (AID 2284420). The essentials: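 Percent change in nuclear-stain cell counts versus 0.2% DMSO, from high-content imaging over 5 fields per well. Over a 48 h endoderm differentiation, RUES2-GLR cells received two doses 24 h apart across a 1 nM–200 uM series, with n=4.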

The subject of assay [7] is SRY-box transcription factor 17 (SOX17) Protein Expression, Deisenroth Lab, SOX17 (gene 64321). As to the kind of experiment: CCTE_Deisenroth_DEVTOX-GLR_Pluri_SOX17: CCTE's DevTox GLR-Pluri Assay Evaluation of SRY-box transcription factor 17 (SOX17) Protein Expression, Deisenroth Lab (AID 2284427; active = hit-call score of the fitted dose curve at least 0.9, where 1 is the maximum). A digest of the protocol:
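The endpoint is SOX17+ cells as a fraction of cell count, corrected for the 0.2% DMSO control and obtained by high-content fluorescence imaging of fixed cells. Cells were RUES2-GLR under a 48-hour endoderm differentiation, dosed twice at 24-hour intervals over 1 nM–200 uM.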

Assay [8] deals with SRY-box transcription factor 2 (SOX2) Protein Expression, Deisenroth Lab, SOX2 (gene 6657). As to the kind of experiment: CCTE_Deisenroth_DEVTOX-GLR_Pluri_SOX2: CCTE's DevTox GLR-Pluri Assay Evaluation of SRY-box transcription factor 2 (SOX2) Protein Expression, Deisenroth Lab (AID 2284428). The essentials:
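Percent SOX2+ cells (SOX2+ count per total cells, fluorescent imaging) in RUES2-GLR human pluripotent line, expressed relative to 0.2% DMSO. Compounds dosed twice at 24 h intervals during 48 h, 1 nM - 200 uM, 10 concentrations.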

For assay [9], the system named is Brachyury (BRA) Protein Expression, Deisenroth Lab, TBXT (gene 6862). As to the kind of experiment: CCTE_Deisenroth_DEVTOX-GLR_Pluri_BRA: CCTE's DevTox GLR-Pluri Assay Evaluation of Brachyury (BRA) Protein Expression, Deisenroth Lab (AID 2284429; active = hit-call score of the fitted dose curve at least 0.9, where 1 is the maximum). A digest of the protocol:
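Human pluripotent RUES2-GLR cells, seeded 24 h, were differentiated 48 h in defined media with two chemical doses at 24-h intervals (10-point, 1 nM - 200 uM). Readout: percent BRA+ cells by fluorescent reporter imaging, minus 0.2% DMSO control.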

A short description of assay [10]: CCTE_Deisenroth_DEVTOX-GLR_Pluri_CellCount: Viability Assessment in CCTE's DevTox GLR-Pluri Assay Evaluation of Total Cell Counts, Deisenroth Lab (AID 2284430). The essentials: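 RUES2-GLR human pluripotent cells, seeded 24 h, then differentiated 48 h with two chemical exposures 24 h apart; 10-point series 1 nM - 200 uM. Fixed, nuclear-stained, imaged (5 fields/well); nuclei count as % change vs 0.2% DMSO.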

Assay [11] relates to SRY-box transcription factor 2 (SOX2) Protein Expression, Deisenroth Lab, SOX2 (gene 6657). As to the kind of experiment: CCTE_Deisenroth_DEVTOX-GLR_Endo_SOX2: CCTE's DevTox GLR-Endo Assay Evaluation of SRY-box transcription factor 2 (SOX2) Protein Expression, Deisenroth Lab (AID 2284412; active = hit-call score of the fitted dose curve at least 0.9, where 1 is the maximum). The essentials: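 RUES2-GLR human pluripotent cells were seeded 24 h, then differentiated 48 h with two chemical exposures 24 h apart. Cells were fixed, nuclei stained and imaged by high-content microscopy. Endpoint is %SOX2+ cells over cell count, minus 0.2% DMSO control; 10-point series 1 nM–200 uM.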

The subject of assay [12] is Brachyury (BRA) Protein Expression, TBXT (gene 6862). As to the kind of experiment: CCTE_Deisenroth_DEVTOX-GLR_Endo_BRA: CCTE's DevTox GLR-Endo Assay Evaluation of Brachyury (BRA) Protein Expression, Deisenroth Lab (AID 2284417). A digest of the protocol: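 Endpoint is the fraction of BRA reporter-positive cells over total nuclei, corrected by subtracting the 0.2% DMSO value. Chemicals (1 nM - 200 uM, 10 points) were dosed twice during 48 h differentiation of RUES2-GLR cells, read by imaging.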

The nature of assay [13]: CCTE_Mundy_HCI_iCellGluta_NOG_NeuronCount: CCTE's Neurite Outgrowth Assay in iCellGluta cells for Neuron Count, Mundy Lab (AID 2284340; active = hit-call score of the fitted dose curve at least 0.9, where 1 is the maximum;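 also: cells fixed about 48 h after compound addition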). The essentials: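 Neuron count read by automated high-content imaging of Hoechst 33342 and betaIII-tubulin/Alexa Fluor-488 labelling in human iPSC glutamatergic neurons. Activity fitted relative to DMSO.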
Assay [14] in a line: CCTE_Mundy_HCI_iCellGluta_NOG_NeuriteCount: CCTE's Neurite Outgrowth Assay in iCellGluta cells for Neurite Count, Mundy Lab (AID 2284342; active = hit-call score of the fitted dose curve at least 0.9, where 1 is the maximum;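 also: chemical exposure about 48 hours starting 2 hours after plating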).

Results filed as inconclusive are left out. The source made the active and inactive calls. The calls were made as follows, unless noted: active = hit-call score of the fitted dose curve at least 0.9, where 1 is the maximum; inactive = score below 0.9.

`COc1ccc(/C=C/S(=O)(=O)NC(=O)c2ccc(C)cc2Cl)cc1`: the AC50 in assay [1] was 12.1 µM (active).
Take `O=C(O)c1cc(N=Nc2ccc(S(=O)(=O)Nc3ccccn3)cc2)ccc1O`: the outcome in assay [2], in assay [4], in assay [5], in assay [6], in [7] and in assay [9] was inactive. Also, the outcome in assay [10] was inactive. Also, the results for the AC50 in [3], in assay [8] and in assay [1] were 15.9 µM (active), 100 µM (active) and 0.422 µM (active), respectively.
`Cn1c(=O)c2c(ncn2C)n(C)c1=O`: the compound was classed as inactive in assay [2], in assay [4], in [5], in [12], in assay [6] and in assay [8]. Also, the compound was classed as inactive in assay [10]. In assay [11], the AC50 was 33.8 µM (active).
For the compound `O=P(OC(CCl)CCl)(OC(CCl)CCl)OC(CCl)CCl`, the compound was classed as inactive in assay [13] and in assay [14]. Moreover, the AC50 in assay [3] is 3.27 µM (active).
As to `Cn1cnc([N+](=O)[O-])c1Sc1ncnc2nc[nH]c12`, the AC50 in [1] is 25.1 µM (active).
For the compound `O=C(O)c1cccc(Oc2ccccc2)c1`, the concentration at half-maximal activity (AC50) in [3] is 19.2 µM (active); in assay [1], 0.542 µM (active).
Consider `C=CCCCCCCCCC(=O)O`, for which, in [1], the AC50 was 7.39 µM (active).
For the compound `NC(=O)NO`, the outcome in [2], in assay [4], in assay [5], in [12], in [7] and in assay [8] was inactive. Moreover, the call in [9] and in assay [10] was inactive. For the same compound, the AC50 in assay [6] was 61.3 µM (active).
As to `O=C(NS(=O)(=O)/C=C/c1ccccc1)c1ccc(F)cc1Cl`, in [1], the AC50 is 13 µM (active).
With `Nc1ccc(Nc2ccccc2)cc1`, the AC50 in [3] was 50 µM (active); in assay [1], 31.5 µM (active).
Regarding `CC[C@H]1OC(=O)[C@H](C)[C@@H](O[C@H]2C[C@@](C)(OC)[C@@H](O)[C@H](C)O2)[C@H](C)[C@@H](O[C@@H]2O[C@H](C)C[C@H](N(C)C)[C@H]2O)[C@](C)(O)C[C@@H](C)C(=O)[C@H](C)[C@@H](O)[C@]1(C)O`, the outcome in [13] and in assay [14] was inactive.
`Nc1nc2ncc(CNc3ccc(C(=O)N[C@@H](CCC(=O)O)C(=O)O)cc3)nc2c(=O)[nH]1`: the result in assay [2], in [4], in assay [11], in assay [5], in [12] and in [6] was inactive. The result in assay [8] and in [10] was inactive.
As for `Oc1ccc2c(c1)-c1ccccc1C2`, the results for the AC50 in assay [3] and in assay [1] were 19.4 µM (active) and 7.96 µM (active), respectively.
With `C[C@](N)(Cc1ccc(O)c(O)c1)C(=O)O`, the result in [2], in assay [4], in [11], in assay [5], in assay [12] and in assay [6] was inactive. Further, in assay [10], the compound was called inactive. In addition, the AC50 in assay [8] is 0.308 µM (active); in assay [9], 153 µM (active).
For the compound `CC(C)=CCCC(C)CCO` (stereo not given), in assay [1], the AC50 was 45.8 µM (active).
Consider `CC[C@H](C)C(=O)O[C@H]1C[C@@H](C)C=C2C=C[C@H](C)[C@H](CC[C@@H]3C[C@@H](O)CC(=O)O3)[C@H]21`, for which the AC50 in assay [2] was 7.97 µM (active); in [4] it was 41.7 µM (active); in assay [11], 62.1 µM (active); in assay [5], 6.57 µM (active); in assay [12], 54.2 µM (active); in [6], 2.81 µM (active). Besides, the AC50 in assay [7] is 100 µM (active); in assay [8], 14.5 µM (active); in assay [9] it was 20.8 µM (active); in [10] it was 9.67 µM (active).
As for `O=C(OC[C@H]1O[C@@H](OC(=O)c2cc(O)c(O)c(OC(=O)c3cc(O)c(O)c(O)c3)c2)[C@H](OC(=O)c2cc(O)c(O)c(OC(=O)c3cc(O)c(O)c(O)c3)c2)[C@@H](OC(=O)c2cc(O)c(O)c(OC(=O)c3cc(O)c(O)c(O)c3)c2)[C@@H]1OC(=O)c1cc(O)c(O)c(OC(=O)c2cc(O)c(O)c(O)c2)c1)c1cc(O)c(O)c(OC(=O)c2cc(O)c(O)c(O)c2)c1`, the concentration at half-maximal activity (AC50) in assay [1] was 0.252 µM (active).
The same measure, in the same setting: under `COC(=O)c1c(Cl)c(Cl)c(C(=O)OC)c(Cl)c1Cl` stands 0.0546 µM (active).
For `O=C1CCC(N2C(=O)c3ccccc3C2=O)C(=O)N1` (stereo not given), the AC50 in [2] is 1.44 µM (active); in assay [5] it was 1.56 µM (active). Besides, the outcome in assay [4], in [12], in [6], in assay [8], in assay [9] and in assay [10] was inactive.

A word on the AC50: it is the concentration at which the activity in the assay is half-maximal.

The record behind these values is PubChem BioAssay (EPA / NIEHS).
